# Compound activity deposited in PubChem BioAssay by National Center for Advancing Translational Sciences (NCATS).
# This excerpt belongs to a sample that is enriched for hits.
# KDM5B inh = KDM5B demethylase inhibition; Potency, µM (top dose mostly 57.7 µM), most hits filed as inhibitors; 2.6% of 220,000 active; KDM5B demethylase, FDH-coupled NADH fluorescence (FDH is formaldehyde dehydrogenase); active = well fitted inhibition curve with a large enough effect; note: 0% is about no effect; nearly all actives have a fitted effect of over 70% in size
# Target sequence (Q9UGL1 whole entry, looked up): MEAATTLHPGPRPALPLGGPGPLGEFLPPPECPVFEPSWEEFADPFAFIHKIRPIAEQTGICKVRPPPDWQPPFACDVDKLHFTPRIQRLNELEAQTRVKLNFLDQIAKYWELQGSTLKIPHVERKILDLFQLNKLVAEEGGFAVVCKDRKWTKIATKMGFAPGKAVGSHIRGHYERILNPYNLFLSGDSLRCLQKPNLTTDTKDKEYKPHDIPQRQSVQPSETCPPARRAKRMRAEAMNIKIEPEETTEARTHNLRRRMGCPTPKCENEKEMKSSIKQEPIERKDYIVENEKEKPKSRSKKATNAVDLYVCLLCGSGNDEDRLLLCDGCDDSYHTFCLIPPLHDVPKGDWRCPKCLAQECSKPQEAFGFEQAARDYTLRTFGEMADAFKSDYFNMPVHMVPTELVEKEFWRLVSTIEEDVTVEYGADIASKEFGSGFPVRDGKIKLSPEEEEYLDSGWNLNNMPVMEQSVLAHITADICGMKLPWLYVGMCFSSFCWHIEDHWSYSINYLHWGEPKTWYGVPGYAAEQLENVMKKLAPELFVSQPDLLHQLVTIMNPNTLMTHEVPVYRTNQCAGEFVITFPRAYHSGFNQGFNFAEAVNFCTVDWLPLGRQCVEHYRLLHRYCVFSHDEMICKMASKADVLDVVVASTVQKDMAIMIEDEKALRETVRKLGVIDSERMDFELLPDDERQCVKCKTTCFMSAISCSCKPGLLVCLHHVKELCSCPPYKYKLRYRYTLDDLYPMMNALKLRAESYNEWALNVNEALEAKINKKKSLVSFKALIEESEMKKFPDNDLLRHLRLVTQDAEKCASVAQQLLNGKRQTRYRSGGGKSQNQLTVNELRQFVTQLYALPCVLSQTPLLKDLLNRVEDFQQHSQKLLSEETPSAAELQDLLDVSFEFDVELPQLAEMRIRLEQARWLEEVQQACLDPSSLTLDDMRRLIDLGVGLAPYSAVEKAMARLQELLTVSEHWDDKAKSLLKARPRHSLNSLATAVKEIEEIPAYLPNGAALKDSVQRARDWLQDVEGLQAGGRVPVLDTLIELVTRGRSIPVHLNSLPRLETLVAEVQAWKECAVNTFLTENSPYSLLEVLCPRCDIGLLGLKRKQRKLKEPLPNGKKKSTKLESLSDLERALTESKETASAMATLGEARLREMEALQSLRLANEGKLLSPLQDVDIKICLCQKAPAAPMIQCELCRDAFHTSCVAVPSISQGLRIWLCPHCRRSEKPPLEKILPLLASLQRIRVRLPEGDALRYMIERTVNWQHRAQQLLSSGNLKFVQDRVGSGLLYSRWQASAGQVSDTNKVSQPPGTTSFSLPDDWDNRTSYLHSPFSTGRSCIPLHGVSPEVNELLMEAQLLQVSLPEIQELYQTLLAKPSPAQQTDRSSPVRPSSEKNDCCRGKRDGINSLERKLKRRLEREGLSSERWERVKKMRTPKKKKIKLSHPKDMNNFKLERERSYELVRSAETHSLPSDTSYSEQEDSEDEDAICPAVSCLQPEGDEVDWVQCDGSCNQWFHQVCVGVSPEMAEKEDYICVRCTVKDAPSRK
#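 KDM5BΔAP (200 nM final) in 50 mM HEPES pH 7.5, 0.01% Tween-20 was preincubated 10 min at RT with compound over a concentration range. Substrate mix (H3K4me3 12.5 µM, α-KG 25 µM, Fe²⁺, ascorbate, NAD⁺, FDH) was added, and NADH fluorescence change over 30 min gave dose-response curves.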
# Starred values were filed as active, the others as inactive; i = inactive. Potency is the fitted concentration of half-maximal effect.
SMILES,KDM5B inh
CCN1C2=C(C(=O)CC(C)(C)C2)C(c2ccc(O)cc2)C2=C1CC(C)(C)CC2=O,i
CN(Cc1ccc(F)cc1)C(=O)Nc1ccc(Cl)cc1,i
COc1ccccc1C1=NN(C(=O)C(C)C)C(c2ccc3nccnc3c2)C1 (centres undefined),i
COc1ccc(NC(=O)Nc2ccc3nc(N4CCOCC4)cc(C)c3c2)cc1OC,i
Cc1nnc(-c2cc(Nc3cccc(N(C)C)c3)ccn2)n1Cc1ccccc1,32µM*
Cn1ncc2c(C(=O)NCc3ccc(F)cc3)cc(-c3ccc(Cl)nc3)nc21,79µM*
COc1ccc(C2CCCCCN2C(=O)NCCn2ccnc2)cc1 (centres undefined),i
CCC(=O)Nc1ccc(-c2c(-c3cc(OC)cc(OC)c3)nn(-c3ccc(C)cc3)c2OC(C)=O)cc1,28µM*
CCN(c1ccc(NC(=O)c2ccc3nc[nH]c3c2)cc1)C(C)C,i
CN1CCN(C(=O)CCC[C@@H]2[C@H]3CCCN4CCC[C@@H](CN2C(=O)c2cccnc2)[C@@H]34)CC1,i
O=C(O)CN1C(=O)S/C(=C\c2cn(CC(=O)N3CCOCC3)c3ccccc23)C1=O,i
O=C(Cn1nc2c(cc1=O)CCCCC2)N1CC=C(c2c[nH]c3ccccc23)CC1,18µM*
O=C(Cc1c(F)cccc1Cl)NCc1cccc(C(=O)Nc2ccccc2)c1,i
Cc1cccc2ncc(C(=O)NCc3cc4n(n3)CCCNC4)c(=O)n12,28µM*
CCOc1ccccc1C(=O)Nc1ccc2oc(=O)ccc2c1,i
COc1cccc(CN2CCC3(CC2)Cc2ccccc2NC3=O)c1,i
CN(C)c1ccc(-c2ccnc(N[C@H]3CO[C@H]4[C@@H]3OC[C@H]4OC(=O)NCc3ccccc3)n2)cc1,28µM*
Cc1ccccc1NC(NC(=O)c1ccccc1C)C(Cl)(Cl)Cl (centres undefined),i
C[C@@H](C(=O)N1CCN(c2cccc(Cl)c2)CC1)n1cnc2ccccc2c1=O,i
CNc1nc2c(c(=O)[nH]c(=O)n2C)n1Cc1cccc(Br)c1,i
C=CCNc1oc(/C=C/c2cccc(OC)c2)nc1C#N,i
c1ccc(-c2ccnc3nc(-c4cccs4)nn23)cc1,32µM*
COCCN1CCCC2(CCN(c3nc(OC)cc(OC)n3)C2)C1=O (centres undefined),i
O=C(CCNC(=O)c1ccc(Cl)cc1)NCc1ccc(C(F)(F)F)cc1,i
COc1cc(Br)c(C2CC(=O)Nc3cc4c(cc32)OCO4)cc1OC (centres undefined),i
SMILES,KDM5B inh
Cc1ccc(-c2nnn3c2nc(NCCc2ccc(Cl)cc2)c2ccccc23)cc1,i
CCc1cccc(C)c1NC(=O)CCc1ncc(-c2ccccc2F)o1,i
N#Cc1ccccc1N1CCN(C(=O)CCc2nc3ccccc3[nH]2)CC1=O,i
CN(C)Cc1cn(C[C@H]2C[C@@H](NC(=O)c3ccc4c(c3)OCO4)[C@H](O)[C@@H]2O)nn1,i
CCCCCOc1ccc(C(C)=O)cc1,i
COc1ccc(-c2ccc3ncc(Nc4ccnc(N5CCOCC5)c4)n3n2)cc1OC,i
CC(C)c1nc2oc3c(N(CCO)CCO)ncnc3c2c2c1CCC2,i
CN1CCN(c2cc(=O)c3ccnc(N4CCN(c5ccccn5)CC4)c3o2)CC1,i
COc1cc(F)ccc1-c1cc2c(ccn2C)c(C(=O)NCCc2cnc[nH]2)n1,i
COc1ccc(CNC(=O)c2c(C)noc2-c2ccc(OC(F)(F)F)cc2)cc1,i
OC1(CN2CCCCC2)CCN(Cc2ccc(C(F)(F)F)cc2F)C1 (centres undefined),i
Cc1cc(CN2C[C@@H](CO)[C@H](c3ccccn3)C2)n(C)n1,i
CNc1ccc(C)cc1C(=O)NC(C(=O)O)c1c(C)n[nH]c1C (centres undefined),32µM*
Oc1ccc(-n2nnnc2SCc2cc(Cl)c3c(c2)OCCCO3)cc1,i
Cc1ccc(C)c(Cn2c(-n3nc(C)cc3C)nc3c2c(=O)[nH]c(=O)n3C)c1,i
COc1cc(NC(=O)Cn2nc(-c3ccccc3)c3c(c2=O)CCCC3)cc(OC)c1,i
CCOc1ccc(NS(=O)(=O)c2ccc(C(=O)NC3CCN(S(C)(=O)=O)CC3)cc2)cc1,i
COc1cc(OC)cc(C(=O)NC2CCc3ccccc32)c1 (centres undefined),i
O=C(Nc1ccc2c(c1)OCO2)C1CCN(C(=O)c2oc3ccccc3c2COc2ccccc2)CC1,i
O=C1OC[C@@H]2CCN(Cc3ccccc3Cl)Cc3ccc(F)cc3N12,i
O=C(Nc1ccc(Cl)cc1F)c1ccc(-c2ccccc2)cc1,i
O=C1COc2ccc(Nc3ccc(Cl)cc3)nc2CN1Cc1nc2ccccc2s1,35µM*
O=c1c2c3c(sc2nc2c4ccccc4c(N4CCCCC4)nn12)CCC3,i
C[C@@H]1C(=O)O[C@H]2[C@H]1CC[C@@]1(C)Cc3sc(NC(=O)c4ccc(F)c(Cl)c4)nc3[C@@H](C)[C@H]21,28µM*
O=[S+]1([O-])CCN(Cc2ccc(-c3cnc4c(OCc5ccccc5)nccn34)cc2)CC1,22µM*
SMILES,KDM5B inh
O=C(c1cc(F)cc(F)c1)N1CCSc2ccc(Cl)cc21,i
O=C(NCc1ccc(F)cc1F)c1cc2n(n1)CC(c1ccc3c(c1)OCO3)OC2 (centres undefined),28µM*
Cc1ccc(SC(C)C(=O)Nc2c(C)cc(C)cc2C)cc1 (centres undefined),i
CN(C(=O)c1ccc2c(c1)NC(C)(COc1cccnc1)CO2)c1ccccc1 (centres undefined),i
O[C@@H]1CC(CNCc2cccc(Cl)c2)(COc2ccccc2)C[C@@H]1O (some centres undefined),i
COc1ccc(-c2noc([C@@H]3CCCN3C(=O)c3ccc(C)cc3)n2)cc1OC,i
CCCCN(CC)Cc1c(C)[nH]c2c(C)cc(C)cc2c1=O,i
Cc1ccc(NC(=O)N2Cc3[nH]cnc3C[C@H]2c2nc(-c3ccncc3)no2)cc1,i
COc1cccc(-c2cc3c(=O)n(CCNC(=O)c4ccccc4Cl)ccn3n2)c1,i
C[S+](=O)([O-])CCn1ncc2cc(OCC3CCN(C(=O)c4cccc(F)c4F)CC3)ccc21,i
CCCNC(=O)N1CC(Oc2cccc(-c3nc(-c4ccccc4)no3)c2)C1,i
CC(=O)NCCCNC(=O)c1cc(-c2ccccc2)nc2ccccc12,i
C=C(C)C1CC=C(C)/C(=N/O)C1 (centres undefined),i
CC(C)CNC(=O)C1(CCO)CCN(Cc2ccccc2)C1 (centres undefined),i
O=C(O)c1cc2ccccc2s1,i
COc1cc(/C=N/O)ccc1OC(C)C,i
CC(Cl)C(=O)NC(=O)Nc1ccccc1 (centres undefined),i
COc1cccc(-c2nc(-c3nnn4c3COC(c3ccc(Cl)cc3)C4)no2)c1OC (centres undefined),25µM*
Cc1nn(-c2ccccc2)c(C)c1CCC(=O)N1CCN(S(=O)(=O)c2ccc(F)cc2F)CC1,i
O=C(NC1CCN(c2cc(-c3ccccc3)[nH]n2)CC1)c1ccc2ncccc2c1,i
CC(C)(C)c1ccc(CS(=O)CCC(=O)Nc2ccccc2)cc1 (centres undefined),i
COc1ccc(-c2cn3c(n2)N(C(=O)Cc2ccccc2)CCC3)cc1,i
CC(=O)Nc1ccc(NC(=O)C(C)Cl)cc1 (centres undefined),i
COc1ccc(C)cc1NC(=O)Cn1nc(-c2cccs2)oc1=O,i
O=C(c1ccco1)N1CCN(C(=O)C2CCN(c3nnc(N4CCCCC4=O)s3)CC2)CC1,i
SMILES,KDM5B inh
CC(=O)c1cccc(NC(=O)CN(CCc2ccccc2)S(C)(=O)=O)c1,i
C=CCOc1ccc(C(=O)Nc2cccc(OC)c2)cc1,i
O=C(N[C@H]1CCN2C(=O)N(c3cccc4nsnc34)C(=O)[C@@H]2C1)c1ccnc(Cl)c1,28µM*
COC(=O)[C@@H]1Cc2c([nH]c3ccccc23)[C@H]2C[C@@H](NCCCn3ccnc3)C[C@@H](c3ccccc3F)N21,25µM*
COC1CCOC2(CCN(C(=O)NCCc3ccccc3)CC2)C1 (centres undefined),i
O=C(NCc1cccc(Cl)c1)c1ccc(N2CC3CC(C2)[C@H]2CCCC(=O)N2C3)nc1 (some centres undefined),i
CC1(COc2ccc3[nH]ccc3c2)COc2ccc(C(=O)NC3CC3)cc2N1 (centres undefined),32µM*
O=C(N1CCCCC1)N1CCN([S+](=O)([O-])c2ccc(Cl)nc2)C(=O)C1,i
Cc1cccn2c(CNC(=O)CCc3cc4n(n3)CCCNC4)cnc12,25µM*
